# Only some compounds are listed: those with a hit (about 4.8% of all), similar ones and a draw of the others.
# TGFb SMAD3 inh: blocks TGF-b signaling; 1.2% of 410,000 active; AID 588855; Potency, µM (doses to about 46.1 µM), for inactives: top-dose activity, negative = inhibition, hits mostly inhibitors; HepG2 CAGA-GFP TGF-b/SMAD3 reporter, GFP fluorescence, 18 h; TGF-beta stimulated, 500 pg/mL final; also: potency is read from the fitted curve at half-maximal effect; % is scaled to controls: 0 for no effect and ±100 for the full control effect; nearly all actives have a fitted effect of over 65% in size
#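 HEPG2 CAGA-GFP, 1000 cells/well; 2 h settle, 37 C; cpd via pin tool; TGF-b 500 pg/mL final; 18 h, 37 C; GFP imaging ex488/em500-530; %Activity normalised to -TGF-b and +DMSO controls; CRC fit, curve class.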
# S2 tox: cell viability loss in ATXN counter-screen; S2 cells (HEK-293 line with an ATXN2-luciferase reporter) viability, CellTiter-Fluor protease fluorescence, 24 h; Potency, µM (top dose mostly 56.7 µM), actives largely listed as cytotoxic; AID 651635; 0.49% of 400,000 active; also: potency is read from the fitted curve at half-maximal effect; nearly all actives have a fitted effect of over 40% in size
# ATXN2 expr inh: inhibitors of ATXN2 expression; HEK-293 ATXN2-luciferase reporter, luminescence, 24 h; Potency, µM (series often up to 57 µM), without a hit: at the highest dose activity change, negative = inhibition, most hits filed as inhibitors; 0.72% of 360,000 active; AID 1745845; also: potency is read from the fitted curve at half-maximal effect; % is scaled to controls: 0 for no effect and ±100 for the full control effect; nearly all actives have a fitted effect of over 55% in size
#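 qHTS (up to 57 uM final) was run with 24 h compound exposure of reporter cells at 37 °C. Each well was multiplexed: SteadyGlo luminescence measured ATXN2-luciferase expression after a fluorogenic Gly-Phe-AFC viability readout (25 uM final).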
# DRD3 agonist: D3 dopamine receptor (human) agonism | P35462 | D3R DiscoveRx beta-arrestin cells, luminescence, 90 min | max activation, % | 0.58% of 410,000 active | AID 652048; in the data active = max activation above about 30%; also: 0% is about no effect
# Target sequence (P35462 whole entry, looked up): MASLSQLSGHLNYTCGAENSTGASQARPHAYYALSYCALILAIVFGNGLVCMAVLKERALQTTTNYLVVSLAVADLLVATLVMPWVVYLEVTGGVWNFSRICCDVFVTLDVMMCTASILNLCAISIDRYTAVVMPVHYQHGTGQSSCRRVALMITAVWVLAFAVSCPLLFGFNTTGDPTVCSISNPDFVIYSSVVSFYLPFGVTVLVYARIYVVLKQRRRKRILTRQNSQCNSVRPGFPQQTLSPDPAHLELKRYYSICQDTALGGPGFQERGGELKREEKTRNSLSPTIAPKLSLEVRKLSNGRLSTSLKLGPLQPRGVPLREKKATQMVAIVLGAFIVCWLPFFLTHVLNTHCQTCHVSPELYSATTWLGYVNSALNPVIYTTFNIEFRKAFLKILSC
#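 Cells at 1500/well, incubated overnight, then treated with pinned compounds (dopamine as control) for 90 min at 37 degrees C. DiscoveRx reagent added for 30 - 60 minutes at room temperature; luminescence read.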
# DRD3 antagonist: antagonists of human D3 dopamine receptor; D3R cells, DiscoveRx beta-arrestin luminescence, antagonist mode; active compounds read low; P35462; max response, negative = inhibition, %; AID 652054; 2.5% of 360,000 active; in the data active = max response below about -50%; inconclusive = no clear call, values can overlap the other calls; also: % is scaled to controls: 0 for no effect and ±100 for the full control effect
#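 Cells expressing the human receptor were seeded at 1500 cells/well, incubated overnight at 37 degrees C in 5% CO2, then exposed to library compounds with dopamine controls for 90 minutes at 37 degrees C before luminescent detection.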
# HepG2 viability: HepG2 cytotoxicity, counter-screen for TGF-b inhibitors | HepG2 CAGA-GFP viability, ATP luminescence, 18 h | Potency, µM (titrated, usually from 46.1 µM), for the others: top-dose activity change, negative = cytotoxicity, actives largely listed as cytotoxic | 0.76% of 410,000 active | AID 588856; also: potency is read from the fitted curve at half-maximal effect
#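 HepG2 CAGA-GFP cells (1000/well, DMEM with 1% FBS) received compound, then TGF-beta at 500 pg/mL final, and were incubated 18 hours at 37 degrees C. Viability was read by CellTiter-Glo luminescence. Media-only wells were set as complete cell-killing and DMSO as no toxicity.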
# Numbers without * were called inactive; i = inactive; ? = inconclusive; nt = no result shown; [ ] = another dose, or the depositor's remark. Unless noted, calls follow the shape of the dose curve; as a rule, active = well fitted curve in the direction sought with a large enough effect; inconclusive = small, poorly fitted or top-dose-only effect, or another doubt; inactive = no such curve, though single readings can be large; an effect the other way counts as inactive or inconclusive.
SMILES,TGFb SMAD3 inh,S2 tox,ATXN2 expr inh,DRD3 agonist,DRD3 antagonist,HepG2 viability
c1coc(CNc2nc(N3CCCCC3)nc3ccccc23)c1,10µM*,?,?,-20,?,-45%
COc1ccc(CCNC(=O)CCS(=O)(=O)c2cc(Br)cc3c2N(C(C)=O)CC3)cc1OC,-21%,i,9%,-2,nt,-6%
Cc1cc2nc(-c3ccc(OCc4ccccc4F)cc3)cc(C(F)(F)F)n2n1,-6%,i,14%,4,nt,-8%
CCN1CCN(/C=N/c2nc3c(s2)CCCC3)CC1,-8%,?,?,0,-75*,-2%
COCC1CCCN(Cc2nc(C(c3ccccc3)c3ccccc3)no2)C1 (stereo not given),-9%,i,-9%,-13,-2,-8%
COc1cc(NC(=O)CN(C)S(=O)(=O)c2ccc3[nH]c4c(c3c2)CCCC4)cc(OC)c1OC,?,?,-20%,7,nt,-25%
C=CCc1ccc(OCCCCN2CC(C)CC(C)C2)c(OC)c1 (stereo not given),-5%,i,-8%,-23,-105*,-24%
CCCn1c(-c2ccccc2)nc2c(=O)n(C)c(=O)[nH]c21,2%,i,7%,1,-5,5%
Cc1ccc(N2C(=O)N(CC(=O)C(C)(C)C)c3ccccc3S2(=O)=O)cc1C,-6%,i,-17%,-2,nt,-2%
Cc1ccc(NS(=O)(=O)c2ccc3c(c2)N(C)C(=O)CC(=O)N3C)cc1Cl,2%,i,0%,-3,nt,-7%
Cc1cccc(N(C)c2nc3ccccc3c3nnc(C)n23)c1,?,nt,nt,-3,nt,-31%
O=C(N=Nc1c(O)[nH]c2ccc(Br)cc12)c1cc(-c2cccs2)nc2ccccc12,-3%,10µM*,11µM*,1,13,-40%
COc1ccc(/C=C\C(=O)O[C@@H]2C(O)C(O[C@@H]3OC(C)[C@H](O[C@@H]4OCC(O[C@H]5O[C@H](CO)[C@@H](O)C(O)C5O)C(O)C4O)C(O)C3O)[C@H](OC(=O)[C@]34CCC(C)(C)C[C@@H]3C3=CCC5[C@@]6(C)CC(O)C(O[C@@H]7OC(CO)C(O)[C@H](O)[C@H]7O)[C@@](C)(C(=O)O)C6CC[C@@]5(C)[C@]3(CO)CC4)O[C@H]2C)cc1 (stereo not given in full),?,11µM*,7.1µM*,5,22,-110%
CCC(C)Sc1cccc(-c2nc3ccccn3c2NCc2ccccc2)c1 (stereo not given),?,?,?,33*,97,-39%
CC(=O)C1=C(S(=O)(=O)c2ccc(C)cc2)CS(=O)(=O)C1,?,i,-30%,-7,-67*,-79%
CC(=O)Nc1cccc(-c2cc(N3CCN(CCO)CC3)n3nccc3n2)c1,-1%,i,-1%,37*,-15,-3%
CCOC(=O)N1CCN(c2c(NCCc3ccccc3)c(=O)c2=O)CC1,10%,i,6%,3,16,16%
COC1=C(c2ccccc2)C(=O)c2ccccc2C1=O,11µM*,nt,?,-19,?,22µM*
COc1ccc(C(C[N+](=O)[O-])c2c(-c3ccccc3)cc3ccccn23)cc1 (stereo not given),-17%,?,-26%,-3,-50*,-43%
O=C1NC[C@H](Cc2ccccc2)N(CC2CCN(CCc3ccc(-c4ccccc4)cc3)CC2)C1=O,-25%,i,?,-46,-78*,-30%
CN1CCN(CC(=O)Nc2nc3c(s2)CCCC3)CC1,0%,i,-20%,-5,0,-51%
COc1cc(-c2cnc3c(NC(C)=O)cc(-c4ccc(N5CCN(C)CC5)cc4)cn23)cc(OC)c1OC,-7%,nt,14µM*,1,5,-78%
CC(C)c1ccc(Nc2cc(C(=O)NCCCN(C)Cc3ccccc3)c3ccccc3n2)cc1,-10%,nt,nt,-18,nt,-18%
Cc1cc(C)c(S(=O)(=O)N2CCN(C(=O)c3ccc(-n4nc(C)c(Cl)c4C)cc3)CC2)c(C)c1,?,i,-27%,101*,-2,-7%
Cc1cc(C)c2c(c1)C(=O)/C(=C/c1ccc(C(=O)O)cc1)CC2,3%,i,60%,23,-4,4%
SMILES,TGFb SMAD3 inh,S2 tox,ATXN2 expr inh,DRD3 agonist,DRD3 antagonist,HepG2 viability
COc1cc(OC)c(CNC2CCCCCC2)cc1Br,2%,i,-29%,-22,-62*,0%
COc1ccc(-c2nc3cccc(C)n3c2NCc2ccco2)cc1OC,-22%,?,14%,6,-52*,-25%
CNc1ccc(/C=C2\C=Cc3ccccc32)cc1OC,-3%,nt,nt,nt,nt,-11%
C=CCn1c(=O)/c(=C/c2cc(OC)c(OC)c(OC)c2)s/c1=C(/C#N)c1nc2ccccc2n1C,12%,i,-34%,7,-51*,-22%
CCCN1C(=O)c2ccc(C(=O)NCc3ccco3)cc2C1=O,-1%,i,8%,-7,-12,-18%
O=C(N/N=C/c1c(O)ccc2ccccc12)c1ccc(Br)o1,0%,nt,2.8µM*,0,-14,-58%
CCCNC(=O)c1nnsc1S(=O)(=O)c1ccc(Cl)cc1,?,?,14%[11.3 µM],-23,-85*,18µM*
COc1cccc(C(=O)Nc2nnc(Cc3ccc(OC)c(OC)c3)s2)c1,-4%,i,-2%,2,-8,-38%
CN1CCCN(C(=O)c2cccc(Cl)c2)CC1,-27%,i,8%,-15,3,-1%
O=C(CN1C(=O)COc2ccc(S(=O)(=O)N3CCOCC3)cc21)N1CCN(c2ccc(F)cc2)CC1,14%,i,6%,0,nt,7%
Cc1ccc(Cn2c(C(=O)O)c(CNCc3ccc(OC(C)C)cc3)c3ccc(C)cc32)cc1,?,nt,?,4,nt,-106%
CN(Cc1ccccc1)c1nc(-c2ccc([N+](=O)[O-])cc2)nc2ccccc12,-6%,i,-11%,3,-54*,-5%
CCN(CC)S(=O)(=O)c1ccc(F)c(C(=O)NCCC(C)C)c1,-4%,i,3%,36*,13,-5%
O=C(NCCc1ccccc1)C1CCCN(c2ncnc3c2nc2n3CCCCC2)C1 (stereo not given),-7%,?,-18%,-1,7,-5%
CCc1ccc(-c2nc(CN3CCC(C(=O)NCc4ccccc4OC)CC3)c(C)o2)cc1,?,nt,nt,-9,-17,14µM*
Cc1ccc(NC(=O)Cc2ccc(Cl)cc2)cc1S(=O)(=O)N1CCCCCC1,?,?,?,1,6,-25%

# Assay outcomes as filed in PubChem.
